Bioassay records from PubChem.
E coli growth-1 = E. coli V3065 growth inhibition, primary screen, counter-screen for AddAB inhibitor project, absorbance, OD600; 330,000 tested, 0.27% active; 18 h; inhibition, % at 11.9 µM;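 active means inhibition above the campaign's mean inhibition across all tested compounds plus 3 SD, cut at about 9.9% in these data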;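 further: uninfected addAB+ strain grown without phage in ampicillin broth; 0% = DMSO wells and 100% = ciprofloxacin 0.95 µg/ml wells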
E coli growth-2 = E. coli growth inhibition, primary screen, OD600 | Escherichia coli growth, 23 h; hits give low values | OD600 absorbance (test concentration not listed) | 330,000 tested, 0.21% active;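 active means OD600 absorbance below the run mean of sample wells minus 3.6 SD, in any replicate, cut at about 0.56 in these data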
phage Ecoli inh = growth loss of phage-infected E. coli, primary screen, RecBCD inhibitor project, absorbance, with phage, HTS; inhibition, % at 11.9 µM; 360,000 tested, 0.26% active; AID 651602, 2012; in the data active means inhibition above about 11%
AddAB inh = growth inhibition of E. coli expressing H. pylori AddAB, primary screen, AddAB inhibitor project, absorbance. inhibition, % at 11.9 µM. 330,000 tested, 0.29% active; in the data active means inhibition above about 12%;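 further: 0% = vehicle wells of infected cells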
Tat transport = E. coli Tat export inhibitors, primary screen, MC4100, TorA-mCherry reporter, fluorescence, single point | inhibition, % at 10 µM | 340,000 tested, 0.036% active;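 active means mean replicate inhibition at least 50% and at least half of replicates individually reaching 50%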;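 further: exported cargo escapes ClpAP degradation while cytoplasmic cargo is degraded and loses fluorescence; 0% = median of neutral control wells and 100% = median of NaSCN control wells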
AddAB confirm = growth loss of phage-infected E. coli expressing H. pylori AddAB, confirmation, AddAB inhibitor project, absorbance, E. coli V3065, T4 phage, triplicate; OD; T4 phage with gene 2 nonsense mutations; 880 tested, 64% active; inhibition, % at 11.9 µM; shares compounds with AddAB inh;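 active means mean inhibition above a set limit taken from the earlier primary screen, cut at about 13% in these data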;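 further: higher means less bacterial growth since AddAB block lets phage replicate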
RecBCD counter = growth loss of RecBCD+ E. coli with mutant T4 phage, counter-screen for AddAB inhibitor project, absorbance, V66 E. coli; shares compounds with AddAB inh; OD growth; inhibition, % at 11.9 µM; 880 tested, 73% active; AID 488955, 2010;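 active means mean inhibition above the mean of solvent-only control wells plus 3 SD, cut at about 4% in these data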;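 further: optical density read after an 18 h incubation at 37 °C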
bact viab count = bacterial viability inhibition counter-screen, confirmation, counter-screen for AddAB inhibitor project, absorbance; AID 488956, 2010; inhibition, % at 11.9 µM; 880 tested, 35% active; absorbance (AddAB counterscreen); shares compounds with AddAB inh; in the data active means inhibition above about 25%
RecBCD conf = growth loss of phage-infected RecBCD+ E. coli, confirmation, RecBCD inhibitor project, absorbance, E. coli V66, T4 gene 2 phage | shares compounds with phage Ecoli inh | E. coli V66 + T4 2- phage, growth OD | 890 tested, 45% active | inhibition, % at 11.9 µM;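 active means mean inhibition over triplicates exceeding the hit threshold derived in the original primary screen, cut at about 11% in these data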
Ecoli viability = E. coli viability inhibition, counter-screen for RecBCD inhibitor project, absorbance, high throughput; absorbance (OD) growth; inhibition, % at 11.9 µM; shares compounds with phage Ecoli inh; 890 tested, 29% active; AID 651983, 2013; in the data active means inhibition above about 20%;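 further: E. coli strain V66 grown with compound alone and no phage infection; 0% = bacteria with DMSO vehicle only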
AddAB phage OD = growth loss of phage-infected AddAB-carrying E. coli, confirmation, counter-screen for RecBCD inhibitor project, absorbance, E. coli V3065, T4 phage; shares compounds with phage Ecoli inh; E. coli expressing H. pylori AddAB + T4 phage, OD growth; gene 2 mutant T4, recBCD-deleted host; inhibition, % at 11.9 µM; 890 tested, 45% active;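 active means mean inhibition above the solvent-only control wells' mean plus 3 SD, cut at about 22% in these data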;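 further: higher means less bacterial growth from phage killing when AddAB is blocked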
Numbers without * were called inactive; . = no result given. Most compounds without a hit are left out; they make up all but 0.5% or so of the library.

SMILES | E coli growth-1 | E coli growth-2 | phage Ecoli inh | AddAB inh | Tat transport | AddAB confirm | RecBCD counter | bact viab count | RecBCD conf | Ecoli viability | AddAB phage OD
CCCCC(=O)NC(c1ccc(N(CC)CC)cc1)c1ccc2cccnc2c1O (stereo not drawn) | 17* | . | 19* | 20* | 1 | 24* | 17* | 19 | 12* | 14 | 19
CC(C)(C)OC(=O)NCCCCC(C(=O)NCCCCCCCCCCC(=O)N1CCN(C(=O)OC(C)(C)C)CC1)n1cc(CCCC(=O)O)nn1 (stereo not drawn) | . | 0.7 | . | . | . | . | . | . | . | . | .
C#CCNC(=O)C1=CC(c2ccccc2)CC(OCc2ccc(CO)cc2)O1 (stereo not drawn) | . | 0.71 | . | . | . | . | . | . | . | . | .
CCOC(=O)/C=C/C(=O)OCC(=O)Nc1cccc(Cl)c1Cl | 76* | 0.65 | 4 | 97* | -28 | -1 | 0 | -4 | . | . | .
COc1cc(OC)c(OC)cc1C=NNC(=O)c1cnccn1 | . | 0.67 | . | . | . | . | . | . | . | . | .
O=C(CN1CCCc2ccccc21)N/N=C/c1ccccc1 | -2 | . | 3 | 3 | 10 | . | . | . | . | . | .
O=c1c2cc(Br)ccc2nc(-c2cccc(C(F)(F)F)c2)n1O | 16* | 0.71 | 17* | 16* | -13 | 8 | 16* | 5 | 8 | 11 | 17
CON=CNC(=O)N1OCC2COc3ccc4ccccc4c3C21 (stereo not drawn) | . | 0.69 | . | . | . | . | . | . | . | . | .
c1ccc(-c2nnc(-c3ccccn3)nc2NC2CCCCC2)cc1 | 18* | 0.41* | 14* | 16* | -10 | 20* | 15* | 14 | 6 | 6 | 18
O=C1c2cccc3c([N+](=O)[O-])ccc(c23)C(=O)N1c1ccccn1 | -2 | 0.67 | 3 | 1 | -12 | . | . | . | . | . | .
COc1ccccc1OCC(=O)N/N=C/C=C/c1ccc([N+](=O)[O-])o1 | 54* | . | 12* | 83* | 20 | 101* | 24* | 94* | 18* | 23* | 99*
CC(=O)c1c(C)n([O-])c2cc(F)c(F)cc2[n+]1=O | 53* | 0.11* | 22* | 63* | 29 | 98* | 26* | 88* | 23* | 31* | 91*
O=c1c2ccccc2nc(N/N=C/c2c(O)ccc3ccccc23)n1O | 24* | . | 21* | 19* | 4 | 24* | 21* | 17 | 12* | 16 | 17
CCCOc1ccc(C(=O)NC(=S)N2CCN(c3cc4c(cc3F)c(=O)c(C(=O)O)cn4CC)CC2)cc1 | 97* | 0.084* | 98* | 99* | 62* | 103* | 101* | 105* | 103* | 103* | 101*
Nc1ncnc2c1ncn2[C@H]1CC[C@@H](CO)O1 | 75* | 0.36* | 53* | 76* | 14 | 94* | 48* | 89* | 60* | 55* | 88*
